About 83,000 compounds went through this panel and 20% of them were active in at least one assay; those are over-represented in the sample as a whole.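 Cell lines were cultured in 96-well plates, exposed to a single compound concentration, and assessed for percent growth 48 hours later.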 Unmarked numbers belong to inactive results. Activity calls are given as the source filed them. How the source made its calls: active means growth percent below 10; inactive means the rest.

Holding throughout (experiment): NCI-60 one-dose screen, 48 h (100 = growth as untreated, 0 = no growth, -100 = all killed)
Holding throughout (conditions): 10 µM unless noted

Test [1] has as its system NCI-H23 lung.
In test [2] the test system is NCI-H226 lung.
In test [3] the test system is NCI-H322M lung.
For test [4], the system named is HOP-62 NSCLC.
The test system of test [5] is NCI-H460 lung.
For test [6], the system named is HOP-92 NSCLC.
Test [7] has as its system NCI-H522 lung.
The subject of test [8] is A549/ATCC NSCLC.
For test [9], the system named is 786-0 renal.
Test [10] relates to COLO 205 colon.

With `CCOC(=O)c1cn2c3c(cccc3c1=O)C(=O)/C(=C/c1cccc(Cl)c1Cl)C2`, the growth in test [1] is 93%; in test [2], 83%; in test [3] it was 97.4%; in test [4], 81.8%; in test [5], 107%; in test [6], 63.8%. Further, the growth was 73.1% in test [7], 98.2% in test [8] and 90.6% in test [9].

Take `COc1ccc(-c2ccc(-c3ccc(C(=N)N)s3)s2)cc1Cl`: the growth was 45.4% in [1]; 79.3% in test [2]; 96.8% in [3]; 70.9% in test [4]; -36.5% (active) in [5]; 16.5% in test [6]. The values for the growth in test [7], in test [8] and in test [9] were 0.287% (active), -69.8% (active) and 72.3%, respectively.

With `Brc1ccc(-c2[nH]ncc2-c2c[nH]c3ccccc23)cc1`, the growth was 92.5% in [1]; 92.8% in [2]; 99.7% in [3]; 111% in test [4]; 98.1% in [5]; 63.2% in [6]. The growth in test [7] was 107%; in test [8], 93.6%; in [9], 102%.

As for `COc1cc(Nc2nc(N[C@H]3CCCC[C@@H]3N)nc3cc[nH]c(=O)c23)cc(OC)c1`, the growth was 30.2% in test [1]; -13.5% (active) in test [2]; 9.42% (active) in test [3]; 47.6% in test [4]; 27.6% in [5]; -10.1% (active) in [6]. Further, the growth is -9.29% (active) in [7], 19.1% in [8] and 40.4% in [9].

Consider `OCc1ncc(-c2ccccc2)s1`, for which the growth in [1] is 93.1%; in test [2], 125%; in test [3], 173%; in [4], 96.9%; in test [5], 102%; in [6], 91.3%. Also, the growth in test [7] is 97.5%; in test [8], 110%; in [9], 60%.

For `N#Cc1c(-c2ccccc2)nc(SCC(=O)N2CCN(c3ccccc3)CC2)[nH]c1=O`, the growth in [1] is 96.4%; in test [2], 108%; in [3], 95.8%; in test [4], 87.7%; in [5], 110%; in test [6], 85%. Further, the growth in test [7] was 85.2%; in test [8], 96.6%; in [9], 97.9%.

Turning to `COc1cccc(CC(C)=C(c2ccc(OCCN(C)C)cc2)c2ccc(OCCN(C)C)cc2)c1`, the growth in test [1] was 70%; in test [2], 31.3%; in test [3], 1.04% (active); in [4], 3.07% (active); in test [5], -64.9% (active); in test [6], 10.2%. For the same molecule, the results for the growth in [7], in test [8] and in [9] were -39.8% (active), -21.7% (active) and -91% (active), respectively.

`CN1CCN(Cc2ccc(NC(=O)c3nc4ccc5[nH]ncc5c4c4c3CCC4)cc2C(F)(F)F)CC1`: the growth was 19.2% in test [1]; 73.9% in test [2]; -50.9% (active) in [3]; -78.7% (active) in test [4]; -84.2% (active) in test [5]; 65.5% in test [6]. Further, the values for the growth in [7], in [8] and in test [9] were -71.1% (active), -71.6% (active) and -96.5% (active), respectively.

Regarding `N=C(N)c1ccc(-c2ccc(-c3ccc4ccccc4c3)s2)cc1`, the growth in [1] is 88.7%; in test [2] it was 96.7%; in [3], 97%; in test [4] it was 97.6%; in test [5] it was 99.7%; in test [6], 79.3%. Besides, the results for the growth in test [7], in test [8] and in [9] were 104%, 71.5% and 95%, respectively.

As for `COc1cc2c(=O)n(C3CCCCCC3)c3c4cc[nH]c4ncc3c2cc1OC`, the growth in [1] is 77.1%; in [2] it was 43.9%; in test [3] it was 89.2%; in [4] it was 59%; in [5] it was 72.4%; in test [6] it was 59.1%. Besides, the values for the growth in test [7], in test [8] and in [9] were 65.4%, 79.7% and 90.2%, respectively.

For `O=c1[nH]c(Nc2ccc(S(=O)(=O)O)cc2)nc2nc(Nc3ccc(NC(=S)Nc4ccccc4)cc3)nc(-c3ccc(O)cc3O)c12`, the growth was 102% in [1]; 88.6% in test [2]; 125% in test [3]; 109% in test [4]; 105% in [5]; 102% in [6]. Also, the growth in [7] was 91.9%; in [8], 110%; in test [9], 104%.

As to `Nc1nc(Nc2cc(Cl)cc(Cl)c2)nn1S(=O)(=O)c1ccc2ccccc2c1`, the growth in [1] was 66.5%; in test [2] it was 66.7%; in test [3] it was 76.4%; in test [4], 66%; in test [5] it was 27.8%; in [6], -10.4% (active). The figures for the growth in test [7], in test [8] and in test [9] were 69%, 42.7% and 25.5%, respectively.

For `CCO/C=N/C1=C(C#N)C(c2ccc(Cl)cc2)c2c(c3ccccc3n(C)c2=O)O1` (stereo unspecified), the growth was 80.3% in [1]; 91.3% in test [2]; 85.9% in test [3]; 64.6% in test [4]; 79.9% in test [5]; 79.2% in test [6]. Besides, the growth in [7] is 58.7%; in test [8], 63.4%.

Take `N#Cc1c(-c2ccccc2)cc(-c2ccccc2)n(CC(=O)NO)c1=O`: the growth in test [1] was 53.1%; in test [2] it was 38.9%; in [3], 81.2%; in [4], 71.2%; in test [5] it was 83%; in test [6], 32%. Also, the growth in test [7] is -70.9% (active); in test [8], 54.4%; in test [9] it was 63.7%; in [10], 58.6%.

These data come from PubChem BioAssay (NCI).
